Among the test systems are NCI-H23 lung; NCI-H226 lung; NCI-H322M lung; HOP-62 NSCLC; NCI-H460 lung; HOP-92 NSCLC; A549/ATCC NSCLC; 786-0 renal; COLO 205 colon.
What all share (assay): NCI-60 one-dose screen, 48 h (100 = growth as untreated, 0 = no growth, -100 = all killed)
Holding throughout (conditions): 10 µM unless noted

Growth data for 13 compounds are collected here from PubChem BioAssay (NCI).

Structures are written as SMILES. The panel holds about 83,000 compounds, 20% with a hit somewhere; the sample as a whole holds those more often.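 Testing used 96-well plates and a 48-hour single-concentration exposure. Example: -40 means 40% of the starting cells died.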 Unmarked numbers belong to inactive results. The source made the active and inactive calls. The calls were made as follows: active = growth percent below 10; inactive = the rest.

Turning to `COC(=O)[C@H](CCCCNC(=O)OCc1ccccc1)NC(=O)[C@@H](NC(=O)Nc1cc(C(F)(F)F)cc(C(F)(F)F)c1)C(C)C`, the growth in the assay with NCI-H23 lung is -45.6% [100 µM] (active); in the assay on NCI-H226 lung it was 39% [100 µM]; in the assay on NCI-H322M lung, 19.9% [100 µM]; with HOP-62 NSCLC, -84.2% [100 µM] (active); in the assay on NCI-H460 lung, -23.1% [100 µM] (active); in the assay on HOP-92 NSCLC it was -69.5% [100 µM] (active). Also, the growth is 45.1% [100 µM] with A549/ATCC NSCLC, -91.7% [100 µM] (active) with 786-0 renal and -12.8% [100 µM] (active) in the assay on COLO 205 colon.

In the case of `CN1C(=O)C(C2=NN(C=O)C(c3ccc(F)cc3)C2)C(=O)N(C)C1=O` (configuration not stated), the growth in the assay on NCI-H23 lung is 99%; with NCI-H226 lung it was 85.2%; in the assay on NCI-H322M lung, 106%; in the assay on HOP-62 NSCLC, 84.4%; in the assay on NCI-H460 lung, 102%; in the assay on HOP-92 NSCLC, 91.7%. The values for the growth with A549/ATCC NSCLC, in the assay on 786-0 renal and with COLO 205 colon were 74.7%, 100% and 104%, respectively.

As for `Cc1ccc(C2=Nc3c(ccc4c(C)c(C)c(=O)oc34)OC2)cc1`, the growth with NCI-H23 lung is 97.4%; with NCI-H226 lung, 101%; in the assay on NCI-H322M lung, 90.2%; in the assay on HOP-62 NSCLC it was 97.3%; with NCI-H460 lung, 102%; in the assay with HOP-92 NSCLC, 87.1%. Further, the growth is 99.5% in the assay on A549/ATCC NSCLC, 93.6% in the assay on 786-0 renal and 111% in the assay on COLO 205 colon.

As to `COc1cc(C(=O)/C=C/c2cccc(Nc3ccnc4cc(Cl)ccc34)c2)cc(OC)c1OC`, the growth in the assay on NCI-H23 lung is 11.1%; with NCI-H226 lung, -18.7% (active); in the assay with NCI-H322M lung, 8.86% (active); in the assay with HOP-62 NSCLC it was -76.8% (active); with NCI-H460 lung it was 4% (active); in the assay with HOP-92 NSCLC it was 16.3%. The growth with A549/ATCC NSCLC was -38.7% (active); with 786-0 renal, -74.1% (active); with COLO 205 colon, -36.1% (active).

With `CCOc1cc(/C=C/C(=O)CC(=O)/C=C/c2ccc(OC(=O)CNc3nc4ccc(OC)cc4s3)c(OCC)c2)ccc1OC(=O)CNc1nc2ccc(OC)cc2s1`, the growth was 55.7% in the assay on NCI-H23 lung; 64.5% with NCI-H226 lung; 88.6% in the assay with NCI-H322M lung; 63.9% in the assay with HOP-62 NSCLC; 57.5% with NCI-H460 lung; 90.9% with HOP-92 NSCLC. The growth was 48.2% in the assay with A549/ATCC NSCLC, 32.2% with 786-0 renal and 109% in the assay with COLO 205 colon.

For `COC(=O)C1=CCC(n2cnc3c(N)ncnc32)O1` (configuration not stated), the growth was 92% in the assay on NCI-H23 lung; 87.5% in the assay on NCI-H226 lung; 94.4% in the assay with NCI-H322M lung; 94.3% with HOP-62 NSCLC; 121% in the assay on NCI-H460 lung; 89.9% with HOP-92 NSCLC. Besides, the growth in the assay on A549/ATCC NSCLC was 96.5%; with 786-0 renal it was 107%; in the assay on COLO 205 colon, 103%.

In the case of `C=CCN(/C=C/CN(CC=C)CC=C)CC=C`, the growth in the assay with NCI-H23 lung is 108%; with NCI-H226 lung, 95.7%; in the assay with NCI-H322M lung, 96.7%; in the assay with HOP-62 NSCLC, 97.7%; in the assay on NCI-H460 lung, 105%; in the assay with HOP-92 NSCLC, 91.2%. The values for the growth in the assay on A549/ATCC NSCLC, in the assay with 786-0 renal and in the assay with COLO 205 colon were 99.6%, 104% and 107%, respectively.

`c1ccc(COc2ccc(Nc3ncnc4c3cnn4-c3ccccc3)cc2)cc1`: the growth in the assay on NCI-H23 lung is 109%; with NCI-H226 lung it was 103%; with NCI-H322M lung, 84.1%; in the assay with HOP-62 NSCLC it was 104%; in the assay on NCI-H460 lung, 93.7%; in the assay on HOP-92 NSCLC, 98.8%. In addition, the growth in the assay with A549/ATCC NSCLC is 104%; with 786-0 renal, 100%; in the assay on COLO 205 colon, 107%.

As for `NS(=O)(=O)c1ccc(N2CC(c3nc4ccccc4[nH]3)CC2=O)cc1` (configuration not stated), the growth was 90.3% in the assay on NCI-H23 lung; 97.1% with NCI-H226 lung; 88.9% in the assay with NCI-H322M lung; 85.4% in the assay with HOP-62 NSCLC; 100% in the assay on NCI-H460 lung; 100% in the assay on HOP-92 NSCLC. For the same compound, the growth was 99.5% in the assay on A549/ATCC NSCLC, 102% with 786-0 renal and 101% with COLO 205 colon.

In the case of `O=C(Nc1cccc(-n2cc(-c3ccncc3)c(-c3cc(O)cc(Cl)c3)n2)c1)Nc1ccc(Cl)c(Cl)c1`, the growth in the assay on NCI-H23 lung is -20.5% (active); with NCI-H226 lung, 14.5%; with NCI-H322M lung, 19.5%; in the assay with HOP-62 NSCLC, -44.2% (active); with NCI-H460 lung, 0.213% (active); in the assay on HOP-92 NSCLC, -30.5% (active). Also, the figures for the growth with A549/ATCC NSCLC, in the assay with 786-0 renal and with COLO 205 colon were 3.96% (active), -72.1% (active) and 22.4%, respectively.

Consider `OCCCc1n(Cc2ccc3ccccc3c2)c2ccccc2[n+]1Cc1ccc2ccccc2c1`, for which the growth in the assay with NCI-H23 lung was 19%; in the assay with NCI-H226 lung it was 48.5%; in the assay with NCI-H322M lung it was 49.9%; with HOP-62 NSCLC it was 37.5%; in the assay on NCI-H460 lung it was 18.4%; in the assay with HOP-92 NSCLC it was -24.3% (active). In addition, the results for the growth in the assay with A549/ATCC NSCLC, with 786-0 renal and in the assay with COLO 205 colon were 68.4%, 36% and -58.9% (active), respectively.

`O=C1C=CC(=O)N1c1ccccc1N1C(=O)C=CC1=O`: the growth in the assay on NCI-H23 lung was 115%; in the assay on NCI-H226 lung it was 101%; in the assay on NCI-H322M lung, 122%; in the assay on HOP-62 NSCLC it was 94.5%; with NCI-H460 lung, 111%; with HOP-92 NSCLC, 82.8%. Besides, the figures for the growth with A549/ATCC NSCLC, in the assay on 786-0 renal and with COLO 205 colon were 121%, 110% and 57.7%, respectively.

For the compound `CN(C)c1ccc(-c2nc3ncc(Br)cc3o2)cc1`, the growth is 87.5% in the assay on NCI-H23 lung; 97.9% in the assay with NCI-H226 lung; 90.2% with NCI-H322M lung; 91.9% in the assay on HOP-62 NSCLC; 109% in the assay on NCI-H460 lung; 61.8% in the assay on HOP-92 NSCLC. For the same compound, the growth is 103% in the assay on A549/ATCC NSCLC, 86.5% in the assay with 786-0 renal and 81.3% with COLO 205 colon.
